Test results taken from PubChem BioAssay (NCATS).
Where “and” joins values, the source holds several entries; their conditions need not be identical. Equal values may be shown once. Records with an inconclusive call do not appear. Calls of active or inactive are those of the source. Unless noted, calls follow the shape of the dose curve; as a rule, active = well fitted curve in the direction sought with a large enough effect; inconclusive = small, poorly fitted or top-dose-only effect, or another doubt; inactive = no such curve, though single readings can be large; an effect the other way counts as inactive or inconclusive.

How the values were obtained:
[1] = biological target: Thyroid hormone receptor beta (Homo sapiens) (UniProt P10828); assay: qHTS assay for small molecule agonists of thyroid hormone receptor beta signaling (AID 588545; calls by dose curve)
Chain of Thyroid hormone receptor beta (Homo sapiens) (P10828 whole entry, looked up): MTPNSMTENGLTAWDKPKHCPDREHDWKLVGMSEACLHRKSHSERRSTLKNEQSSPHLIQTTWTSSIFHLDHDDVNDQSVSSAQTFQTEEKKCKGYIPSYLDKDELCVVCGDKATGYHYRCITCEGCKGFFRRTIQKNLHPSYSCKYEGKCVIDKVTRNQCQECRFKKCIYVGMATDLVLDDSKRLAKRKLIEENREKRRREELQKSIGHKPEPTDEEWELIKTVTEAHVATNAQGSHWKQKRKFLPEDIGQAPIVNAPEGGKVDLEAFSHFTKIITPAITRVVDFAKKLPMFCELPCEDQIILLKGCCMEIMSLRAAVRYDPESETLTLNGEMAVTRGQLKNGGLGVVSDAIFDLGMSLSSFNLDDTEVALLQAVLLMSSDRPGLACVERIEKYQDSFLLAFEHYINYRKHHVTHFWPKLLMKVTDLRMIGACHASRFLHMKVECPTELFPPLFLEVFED
How it was run: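 Agonist-mode beta-lactamase reporter assay, HEK 293 cells, 2% charcoal/dextran FBS; cells plated 4 hrs, compound 18 hrs at 37 C, CCF4 2 hrs RT. Normalized to 10 nM T3 (100%) and DMSO (0%); Hill fit gives EC50, efficacy.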

[2] = qHTS assay for small molecule antagonists of retinoid X receptor alpha signaling (AID 588546; active = well fitted inhibition curve with a large enough effect in the signal ratio, with a control signal flat, not every such curve was filed as active; the % refers to the signal ratio;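 also: cells stimulated with 9-cis-retinoic acid as agonist; % is scaled to controls: 0 for no effect and ±100 for the full control effect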); conditions: HEK293T RXRa-UAS-bla, beta-lactamase ratio, antagonist mode; measured here: W530 green channel, cytotoxicity proxy
How it was run: (§1)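 Beta-lactamase reporter inhibition, read as CCF4 fluorescence ratio (ex 405, em 460/530 nm) after 2 h at RT. HEK293T UAS-bla cells, 2500/well, were stimulated with 9-cis-RA at 500 or 100 nM final alongside test compound for 18 h at 37 C.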

[3] = biological target: Retinoic acid receptor RXR-alpha (Homo sapiens) (UniProt P19793); assay: as above; conditions: HEK293T RXRa-UAS-bla, beta-lactamase ratio, antagonist mode
Chain of Retinoic acid receptor RXR-alpha (Homo sapiens) (P19793 whole entry, looked up): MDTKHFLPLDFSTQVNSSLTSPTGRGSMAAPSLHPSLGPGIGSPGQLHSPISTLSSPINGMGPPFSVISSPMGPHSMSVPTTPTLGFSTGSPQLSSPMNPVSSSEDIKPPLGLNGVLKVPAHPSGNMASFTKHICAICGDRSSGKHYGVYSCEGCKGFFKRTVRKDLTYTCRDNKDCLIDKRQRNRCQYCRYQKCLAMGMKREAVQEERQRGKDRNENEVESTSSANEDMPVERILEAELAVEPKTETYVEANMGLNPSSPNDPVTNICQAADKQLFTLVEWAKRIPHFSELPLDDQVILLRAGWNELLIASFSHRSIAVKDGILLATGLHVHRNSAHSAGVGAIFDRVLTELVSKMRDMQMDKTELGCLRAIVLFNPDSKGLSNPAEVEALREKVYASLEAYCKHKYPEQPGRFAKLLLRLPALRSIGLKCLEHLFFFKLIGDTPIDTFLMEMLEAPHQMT
How it was run: as §1

[4] = qHTS assay for environmental chemicals that activate the Aryl hydrocarbon Receptor (AhR) signaling pathway (AID 651777); conditions: 1A2-DRE human hepatoma cells, luciferase, 24 h; activation: stronger effect = higher value; also: % of control where 0% means no effect; nearly all actives have a fitted effect of over 15% in size
How it was run: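 Human hepatoma 1A2-DRE cells, stably carrying a dioxin response element and CYP1A2 promoter driving luciferase, were exposed to compounds for 24 hr at 37 C and 5% CO2. Luciferase signal was then read after 30 min One-Glo at room temperature.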

[5] = biological target: Peroxisome proliferator-activated receptor alpha (Homo sapiens) (UniProt Q07869); assay: qHTS assay for small molecule agonists of the peroxisome proliferator-activated receptor alpha (PPARalpha) signaling pathway (AID 651778); conditions: PathHunter PPARalpha complementation, chemiluminescence, 6 h; max response: stronger effect = higher value; also: % of control where 0% means no effect
Chain of Peroxisome proliferator-activated receptor alpha (Homo sapiens) (Q07869 whole entry, looked up): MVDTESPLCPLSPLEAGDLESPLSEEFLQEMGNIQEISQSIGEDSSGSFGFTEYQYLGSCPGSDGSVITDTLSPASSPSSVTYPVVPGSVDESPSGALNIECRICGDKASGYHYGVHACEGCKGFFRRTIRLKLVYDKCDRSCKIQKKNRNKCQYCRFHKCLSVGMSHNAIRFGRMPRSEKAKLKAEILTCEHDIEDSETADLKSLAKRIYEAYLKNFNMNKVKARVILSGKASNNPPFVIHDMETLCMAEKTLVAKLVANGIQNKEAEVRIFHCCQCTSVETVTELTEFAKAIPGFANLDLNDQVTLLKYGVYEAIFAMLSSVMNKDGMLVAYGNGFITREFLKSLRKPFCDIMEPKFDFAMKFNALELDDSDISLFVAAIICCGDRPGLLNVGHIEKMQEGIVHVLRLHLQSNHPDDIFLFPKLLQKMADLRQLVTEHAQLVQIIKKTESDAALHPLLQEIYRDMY
How it was run: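 Chemiluminescence from complemented enzyme reported PPARalpha activation in cells after 6 hr of compound treatment at 37 C. The detection reagent was incubated for 60 min at room temperature, and compounds were scored as agonists.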

[6] = qHTS assay for small molecule agonists of the antioxidant response element (ARE) signaling pathway measured by Nrf2-dependant transcriptional activity (AID 720636; active = well fitted curve in the direction sought with a large enough effect in the repeat runs; an effect the other way counts as inactive or inconclusive; also: potency is read from the fitted curve at half-maximal effect; as to activation: % of control where 0% means no effect)
How it was run: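 ARE-luc HepG2 cells carrying an Nrf2-responsive luciferase reporter were plated in medium with 1% dialyzed FBS, left 6 hr at 37 C to attach, then exposed to compound for 16 hr. Luciferase luminescence was read after ONE-Glo addition.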

[7] = qHTS assay for small molecule agonists of the antioxidant response element (ARE) signaling pathway measured by Nrf2-dependant transcriptional activity - cell viability counter screen (AID 720653; active = well fitted curve in the direction sought with a large enough effect in the repeat runs; an effect the other way counts as inactive or inconclusive; also: % is scaled to controls: 0 for no effect and ±100 for the full control effect); conditions: ARE-bla HepG2 viability, CellTiter-Glo ATP luminescence, 16 h; max response: stronger effect = lower value
How it was run: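 Cytotoxicity counter screen: intracellular ATP quantified by CellTiter-Glo luminescence in the same ARE-bla HepG2 plates, after 16 h compound exposure and a 2 h beta-lactamase substrate step.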

[8] = Cell Viability - BJ (AID 421; calls by dose curve;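 also: potency is read from the fitted curve at half-maximal effect; cells exposed to compound for 40 hours at 37 °C before readout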); conditions: BJ fibroblast viability, qHTS
How it was run: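 Cytotoxicity in human BJ foreskin fibroblasts is scored as loss of cellular ATP after a 40-hour exposure, measured by luciferase luminescence. Controls are DMSO and 100 uM tamoxifen.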

[9] = Cell Viability - MRC5 (AID 434; calls by dose curve;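 also: potency is read from the fitted curve at half-maximal effect; cells exposed to compound for 40 hours at 37 °C; potency reflects cytotoxicity seen as loss of intracellular ATP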); conditions: MRC5 lung fibroblast viability, qHTS
How it was run: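 AC50 values come from Hill-equation fits of intracellular ATP loss, measured by CellTiter-Glo luminescence. Normal lung fibroblasts (MRC5) had 40 hr compound treatment at 37 C, normalized between DMSO and 100 uM tamoxifen.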

[10] = Cell Viability - SK-N-SH (AID 435; calls by dose curve;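 also: potency is read from the fitted curve at half-maximal effect; compound exposure lasted 40 h at 37 °C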); conditions: SK-N-SH neuroblastoma cell viability qHTS
How it was run: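 Luminescent ATP signal served as the viability read-out after 40 hours of compound treatment of human neuroblastoma SK-N-SH cells. Concentration-response data, scaled between DMSO and 100 uM tamoxifen, gave AC50 values by standard Hill modeling.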

[11] = Cell Viability - NIH 3T3 (AID 541); conditions: NIH 3T3 cell viability, qHTS; activity change, negative = cytotoxicity: at 92.2 µM (top of the series); also: nearly all actives have a fitted effect of over 25% in size; also: potency is read from the fitted curve at half-maximal effect;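 as to activity change, negative = cytotoxicity: plate controls were DMSO alone for no effect and tamoxifen positive control for full effect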
How it was run: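 Intracellular ATP (CellTiter-Glo luminescence, 20 min at room temperature) measured after 40 hr compound exposure at 37 °C of 1000 NIH 3T3 mouse fibroblasts/well in complete medium; AC50 derived by Hill-equation modelling of qHTS concentration-response curves.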

[12] = Cell Viability - Mesenchymal (AID 546); conditions: mesenchymal cells viability, qHTS; activity change, negative = cytotoxicity: at 91.7 µM (top of the series);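 also: cells exposed to compound for 40 hours before reading; 0% = DMSO only and -100% = 100 µM tamoxifen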
How it was run: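 CellTiter-Glo luminescence (intracellular ATP, 20 min room temperature) after 40 hr compound exposure at 37 °C of 1000 glomerulus-derived human kidney mesenchymal cells/well; AC50 values obtained by fitting qHTS concentration-response data to the Hill equation.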

[13] = Cellular Toxicity (caspase-3) BJ (AID 658);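 also: 0% = DMSO basal and 100% = 10 µM staurosporine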
How it was run: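 Caspase-Glo 3/7 luminescence, read 1 hr after reagent at room temperature, in normal BJ fibroblasts exposed 16 hours at 37 °C. AC50 values from Hill-equation concentration-response, scaled between DMSO basal and 10 uM staurosporine as 100%.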

[14] = Cellular Toxicity (caspase-3) MRC-5 (AID 659);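 also: 0% = DMSO basal and 100% = 10 µM staurosporine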
How it was run: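 Luminescent Caspase-Glo 3/7 read-out (1 h, room temperature) after a 16 h, 37 °C compound exposure of MRC-5 lung fibroblasts at 1500 cells/well. Concentration-response AC50 from Hill equation; 0% DMSO, 100% 10 uM staurosporine.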

[15] = Cellular Toxicity (caspase-3) Mesangial (AID 660);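 also: combined caspase 3 and 7 activity read by Caspase-Glo luminescence; cells exposed to compound for 16 h before the caspase read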
How it was run: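 Caspase 3/7 activation measured by Caspase-Glo 3/7 luminescence (20 min, room temperature) following 16 h exposure of mesangial cells (1000/well); AC50 from Hill-equation fit, normalized to DMSO and 100 uM tamoxifen.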

[16] = Cellular Toxicity (caspase-3) Hek293 (AID 664);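 also: cells exposed to compound for 16 h at 37 °C before readout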
How it was run: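 Concentration-response qHTS: caspase 3/7 activation measured by luminescent aminoluciferin substrate cleavage after 16 h compound exposure of Hek 293 cells. AC50 from Hill equation, with DMSO as basal and 100 uM tamoxifen as 100%.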

[17] = Cellular Toxicity (caspase-3) Renal Proximal Tubule (AID 667);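 also: cells exposed to compound for 16 hours at 37 °C before detection; 0% = DMSO basal and 100% = 10 µM staurosporine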
How it was run: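 AC50 derived by standard Hill fit of concentration-response data, normalized between DMSO basal and 10 uM staurosporine as 100% stimulation. Cells: primary rat kidney proximal tubule, 16 h treatment at 37 °C.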

[18] = MultiTox-Fluor Cytotoxicity Assay - LYMP1-003 - Live Cells (AID 962); also: potency is read from the fitted curve at half-maximal effect
How it was run: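 Live-cell protease activity (GF-AFC substrate, 405/510 nm, 60 min at room temperature) after 16 h, 37 C compound exposure of human lymphoblastoid LYMP1-003 cells; concentration-response fitted to the Hill equation for AC50.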

[19] = qHTS Assay for Identification of Small Molecule Inducers of Hypoxia Response (AID 2120; active = well fitted curve in the direction sought with a large enough effect in the signal ratio, with a control signal flat, not every such curve was filed as active; the % refers to the signal ratio; also: 0% is about no effect)
How it was run: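 Reporter induction read as the CCF4 blue/green (460nm/530nm) emission ratio after 2.5 h dye loading at room temperature. ME-180 HRE-beta-lactamase cells received titrated compounds for 17 h at 37 degrees Celsius; AC50 values derived.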

[20] = qHTS assay for cell viability of HEK293 cells (AID 743288); conditions: ATP luminescence (CellTiter-Glo), 18 h; max response: stronger effect = lower value; also: % is scaled to controls: 0 for no effect and ±100 for the full control effect; nearly all actives have a fitted effect of over 50% in size
How it was run: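 Viable-cell counts were inferred from luciferase-based ATP content in HEK293 cells seeded at 2,000/well, pre-incubated ≥5 h, then dosed with DMSO-solubilised compounds for 18 h at 37 C.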

CCCCCCCCOC(=O)c1cc(O)c(O)c(O)c1
inactive: outcome [1] | max response [3] -18.9% | activation [4] 0.999% | max response [5] -2.68% | Potency [6] | max response [7] -10.2%
-11.7%: max response [2]

Cc1cccc([N+](=O)[O-])c1C
-3.46% and -5.25%: max response [2]
inactive: Potency [8] > 92 µM | Potency [9] > 92 µM | Potency [10] > 92 µM | Potency [11] | activity change, negative = cytotoxicity [12] 1.97% | outcome [13] | outcome [14] | outcome [15] | outcome [16] | outcome [17] | Potency [18] | outcome [19] | outcome [1] | max response [3] -8.9% and -18.4% | activation [4] 0.368% and -0.256% | max response [5] 2.79% and -1.9% | Potency [6] | max response [7] 4.89% and -2.35% | max response [20] -3.29% and 4.27%

Cc1c(N=C=O)cccc1N=C=O
-2.03% and -4.55%: max response [2]
inactive: Potency [8] > 92 µM | Potency [9] > 92 µM | Potency [10] > 92 µM | Potency [11] | activity change, negative = cytotoxicity [12] -3.51% | outcome [13] | outcome [14] | outcome [15] | outcome [16] | outcome [17] | Potency [18] | outcome [19] | outcome [1] | max response [3] 6.11% and -21.4% | activation [4] 3.08% and 0.198% | max response [5] -4.58% and -0.661% | Potency [6] | max response [7] 0.551% and 0.668% | max response [20] 8.57% and -7.81%

COC(=O)c1ccc(C)cc1
inactive: Potency [8] > 92 µM | Potency [9] > 92 µM | Potency [10] > 92 µM | Potency [11] | activity change, negative = cytotoxicity [12] -2.78% | outcome [13] | outcome [14] | outcome [15] | outcome [16] | outcome [17] | Potency [18] | outcome [19] | outcome [1] | max response [3] 25.4% and -1.75% | activation [4] -1.02% and 0.0239% | max response [5] 0.456% and 0.65% | Potency [6] | max response [7] 2.73% and -0.323% | max response [20] 4.41% and -4.05%
-12.4% and -3.35%: max response [2]

C=CCOC(=O)c1ccccc1C(=O)OCC=C
-4.9% and -9.66%: max response [2]
inactive: Potency [8] > 92 µM | Potency [9] > 92 µM | Potency [10] > 92 µM | Potency [11] | activity change, negative = cytotoxicity [12] -9.3% | outcome [13] | outcome [14] | outcome [15] | outcome [16] | outcome [17] | Potency [18] | outcome [19] | outcome [1] | max response [3] -2.1% and -17.2% | activation [4] -0.581% and 2.86% | max response [5] 16.2% and -0.609% | Potency [6] | max response [7] -21% and -8.82% | max response [20] 7.73% and -19.3%

C=CC(=O)OCCOCCOCCOCCOC(=O)C=C
active: Potency [9] 41.6 µM | Potency [10] 10.9 µM and 23.1 µM | Potency [11] 2.51 µM and 3.98 µM | activity change, negative = cytotoxicity [12] -89.5% and -83.9% | Potency [18] 25.1 µM and 31.6 µM | Potency [6] 66.8 µM
inactive: Potency [8] > 92 µM | outcome [13] | outcome [14] | outcome [15] | outcome [16] | outcome [17] | outcome [19] | outcome [1] | activation [4] 1.73% and 5.16% | max response [5] -0.0133% and -3.95% | max response [7] -13%

CN(C)C=O
inactive: Potency [8] > 92 µM | Potency [9] > 92 µM | Potency [10] > 92 µM | Potency [11] | activity change, negative = cytotoxicity [12] 4.53% and 11.4% | outcome [13] | outcome [14] | outcome [15] | outcome [16] | outcome [17] | Potency [18] | outcome [19] | outcome [1] | max response [3] 8.45% and -9.56% | activation [4] 0.683% and 0.177% and 0.0089% | max response [5] 18% and -2.47% and -1.42% | Potency [6] | max response [7] -6.03% and 8.83% and -4.93% | max response [20] -10.8% and 1.33% and 0.809%
4.64% and -5.61%: max response [2]

C1OCOCO1
inactive: Potency [8] > 92 µM | Potency [9] > 92 µM | Potency [10] > 92 µM | Potency [11] | activity change, negative = cytotoxicity [12] -5.36% | outcome [13] | outcome [14] | outcome [15] | outcome [16] | outcome [17] | Potency [18] | outcome [19] | outcome [1] | max response [3] 38.1% | activation [4] -0.144% | max response [5] -0.344% | Potency [6] | max response [7] -3.94% | max response [20] -3.72%
-18.1%: max response [2]
